# KCNH2 3.1 block: blocks the human KCNH2 3.1 channel isoform | U2OS KCNH2 3.1, thallium flux FluxOr; hits give low values | activity change, % (tested at about 1.8 µM) | hit rate 0.95% among 340,000;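 active means maximum activity change below -70%; inconclusive means maximum activity change from -70% to -50%; inactive means maximum activity change above -50%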;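 further: thallium influx rate constant from kinetic fluorescence after stimulation buffer; on the % scale 0 is the no-effect control and ±100 the full control effect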
#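 Steps: virus added to U2OS suspension (4 h, RT, dark); medium with 10% FBS added, cells plated, 37 C overnight; FluxOr/Red40 loading buffer 45 min RT; stimulation buffer, 2 min kinetic read; rate constant normalized.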
# hERG WT inh: blocks the wildtype human KCNH2 potassium channel; U2OS, BacMam KCNH2, thallium flux FluxOr; hits give low values; hit rate 0.37% among 340,000; activity change, % at 1.84 µM;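 active means maximum activity change below -70%; inconclusive means maximum activity change between -70% and -50%; inactive means maximum activity change above -50%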; further: on the % scale 0 is the no-effect control and ±100 the full control effect
# Target sequence (Q12809 whole entry, looked up): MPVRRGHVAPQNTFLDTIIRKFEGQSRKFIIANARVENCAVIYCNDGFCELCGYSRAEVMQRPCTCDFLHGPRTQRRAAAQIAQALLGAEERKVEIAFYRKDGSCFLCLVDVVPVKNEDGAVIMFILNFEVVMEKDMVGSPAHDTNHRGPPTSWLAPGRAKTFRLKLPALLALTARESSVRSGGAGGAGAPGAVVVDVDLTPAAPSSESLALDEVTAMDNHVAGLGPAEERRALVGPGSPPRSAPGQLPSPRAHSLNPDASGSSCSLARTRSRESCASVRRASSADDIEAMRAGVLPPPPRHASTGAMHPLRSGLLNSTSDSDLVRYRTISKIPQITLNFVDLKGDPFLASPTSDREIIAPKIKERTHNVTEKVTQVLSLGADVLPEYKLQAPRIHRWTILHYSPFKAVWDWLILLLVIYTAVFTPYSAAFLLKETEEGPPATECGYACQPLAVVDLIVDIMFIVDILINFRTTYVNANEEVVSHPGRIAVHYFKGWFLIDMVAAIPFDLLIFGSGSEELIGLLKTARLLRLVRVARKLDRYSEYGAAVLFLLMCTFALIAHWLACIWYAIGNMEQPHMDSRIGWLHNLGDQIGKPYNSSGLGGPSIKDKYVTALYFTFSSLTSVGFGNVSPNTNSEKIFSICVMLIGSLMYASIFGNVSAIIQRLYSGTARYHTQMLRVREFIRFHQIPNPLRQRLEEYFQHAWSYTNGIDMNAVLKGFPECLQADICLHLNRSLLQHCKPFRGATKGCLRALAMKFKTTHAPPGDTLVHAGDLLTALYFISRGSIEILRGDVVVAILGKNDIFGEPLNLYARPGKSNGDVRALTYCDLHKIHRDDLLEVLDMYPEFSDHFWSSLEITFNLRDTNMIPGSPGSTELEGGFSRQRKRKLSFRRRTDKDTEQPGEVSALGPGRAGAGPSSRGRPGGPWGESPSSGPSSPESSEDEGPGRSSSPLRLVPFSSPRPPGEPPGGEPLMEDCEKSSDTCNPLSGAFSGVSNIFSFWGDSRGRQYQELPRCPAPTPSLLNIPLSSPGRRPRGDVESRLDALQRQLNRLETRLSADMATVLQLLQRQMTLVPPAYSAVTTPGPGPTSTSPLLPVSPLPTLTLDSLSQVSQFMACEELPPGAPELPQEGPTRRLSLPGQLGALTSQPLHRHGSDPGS
#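 U2OS cells were transduced with wild-type KCNH2 virus (2.03 x 10^8 / mL) for 4 h at room temperature, then cultured overnight at 37 C. Thallium flux was read with FluxOr dye. Rate constants were normalized to DMSO controls.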
# MCF10A rereplic: inducers of DNA re-replication in MCF 10A breast cells; Potency, µM (titrated, usually from 46.1 µM), for the others: at the highest dose activity, positive = re-replication, hits mostly activators; hit rate 2.9% among 350,000; MCF 10A DNA re-replication, Hoechst nuclear intensity, 48 h; further: potency means the concentration at half of the fitted maximal effect; % of control where 0% means no effect; nearly all actives have a fitted effect of over 50% in size
# SW480 rerep: inducers of DNA re-replication in SW480 colon cancer cells. SW480 DNA re-replication, Hoechst DNA content imaging, 48 h. AID 624297. hit rate 1.8% among 340,000. Potency, µM (doses to about 46.1 µM), without a hit: at the top dose re-replication activation, hits mostly activators; further: potency means the concentration at half of the fitted maximal effect; % of control where 0% means no effect; nearly all actives have a fitted effect of over 55% in size
#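 Treated cells incubate 48 hr (37 C, 5% CO2), are stained 40 min with Hoechst, and nuclear fluorescence is enumerated; a rise in nuclei with high DNA signal marks re-replication.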
# KB-3-1 cytotox: KB-3-1 parental cell cytotoxicity. AID 1347075. hit rate 1.4% among 400,000. Potency, µM (highest dose often 46.1 µM), usual class: cytotoxic. KB-3-1 viability, CellTiter-Glo ATP luminescence, 72 h; further: potency means the concentration at half of the fitted maximal effect; on the % scale 0 is the no-effect control and ±100 the full control effect; nearly all actives have a fitted effect of over 60% in size
#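 Using CellTiter-Glo luminescence, growth of non-resistant KB-3-1 adenocarcinoma cells is assessed 72 h after pin-tool compound addition at 37 °C. Normalized responses across the concentration series yield fitted curves.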
# KB-V1 cytotox: kills drug-selected multidrug resistant KB-V1 cells. AID 1347076. hit rate 3.4% among 400,000. KB-V1 MDR cells viability, CellTiter-Glo, 72 h. Potency, µM (top dose mostly 46.1 µM), hits mostly cytotoxic; further: potency means the concentration at half of the fitted maximal effect; on the % scale 0 is the no-effect control and ±100 the full control effect; nearly all actives have a fitted effect of over 60% in size
#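 qHTS viability screen in drug-selected KB-V1 MDR cells: 72 h compound treatment at 37 degrees C, ATP luminescence end point.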
# Starred values were filed as active, the others as inactive; i = inactive; ? = inconclusive; . = no result given; [ ] = dose if it differs, or a comment. Only some compounds are listed: those with a hit (about 7.6% of all), similar ones and a draw of the others. Unless noted, the call rests on the fitted dose curve; in most records, active means well fitted curve in the direction sought with a large enough effect; inconclusive means small, poorly fitted or top-dose-only effect, or another doubt; inactive means no such curve, though single readings can be large; an effect the other way counts as inactive or inconclusive.
SMILES,KCNH2 3.1 block,hERG WT inh,MCF10A rereplic,SW480 rerep,KB-3-1 cytotox,KB-V1 cytotox
C=CCN=C1SC(C)(C)C(=O)N1S(=O)(=O)c1ccc(C)cc1,-15.0,-2.7,-16.4%,-49.4%,i,i
CC/C(=N/NC(=O)c1ccccc1O)c1c(C)[nH]n(-c2ccccc2)c1=O,-0.1,-1.0,?,23.1µM*,?,?
Cc1ccc(NC(=O)C(=O)NCCN2CCN(C(=S)Nc3ccccc3)CC2)cc1,3.0,5.0,-0.3%,8.7%,i,i
COc1ccc(/C=C/C(=O)c2ccncc2)c2ccccc12,-21.7,-2.4,11.6µM*,?,i,i
C=CCN(CC=C)C(=O)COC(=O)c1ccc(Sc2ncn[nH]2)c([N+](=O)[O-])c1,-16.2,-5.7,1.2%,?,i,i
FC(F)(F)c1cccc(Cn2nnnc2-c2cc(Cl)cc(Cl)c2)c1,-14.3,18.6,1.7%,-2.4%,i,i
O=C(Nc1cccc(S(=O)(=O)N2CCCCC2)c1)C1CC1,-0.1,-1.5,-5.1%,-4.3%,i,i
C[C@@H]1CN([C@H](C)CO)C(=O)CCCn2nncc2CO[C@@H]1CN(C)C(=O)CCC(F)(F)F,-12.1,7.2,.,.,1.64µM*,i
Cc1ccsc1C(=O)N1CCC1(C)C(=O)NCc1cccnc1 (stereo not drawn),.,.,.,.,i,i
O=C1C(=O)c2ccccc2C(O)=C1c1cccc([N+](=O)[O-])c1,-4.3,7.8,15.4%,23.1µM*,?,?
CCN1CCN(c2ncc3c(n2)CCN(Cc2sccc2C)C3)CC1,.,.,.,.,i,i
CCOc1ccc(NC(=S)NCCCn2ccnc2)cc1,-12.0,6.6,0.1%,-0.8%,i,i
CC1CCCCN1c1c(S(=O)(=O)c2ccc(Cl)cc2)cnc2ccccc12 (stereo not drawn),.,.,.,.,i,i
O=C(NC(c1ccccc1)c1ccccc1)C1CCCC1,-1.6,-1.2,-4.4%,?,i,16.4µM*
Nc1nnc(SCC(=O)OCC(=O)NC23CC4CC(CC(C4)C2)C3)s1,12.2,-3.0,7.0%,2.8%,i,i
CC1=C(C(=O)Nc2ccccc2)C(c2cccnc2)n2ncnc2N1 (stereo not drawn),-0.4,-10.4,2.2%,-2.3%,i,i
Cc1ccc(Cl)cc1OCC(=O)NCCOC(=O)Nc1sc(=S)n(C)c1C,13.5,-0.8,17.1%,1.6%,?,13µM*
CCOP(=O)(OCC)c1nc(/C=C/c2ccccc2)oc1NCc1ccc(OC)cc1,-5.2,3.4,?,?,i,i
O=C(Nc1ccccc1O)c1cc(S(=O)(=O)N2CCOCC2)c(Cl)cc1Cl,-7.2,50.3,?,?,i,2.91µM*
CCOC(=O)C(O)C1CCc2c([nH]c3ccc(C)cc23)C1=O (stereo not drawn),21.9,7.3,?,?,?,18.4µM*
COc1cc(-c2cc(OC)c(O)c(OC)c2)cc(OC)c1O,-1.2,-3.6,?,23.1µM*,?,?
Cc1ccc(S(=O)(=O)N(CC(=O)Nc2ccc(F)cc2F)Cc2ccc(F)cc2)cc1,.,.,.,.,i,i
O=C(COc1ccc(F)cc1Cl)Nc1cccc(S(=O)(=O)N2CCCC2)c1,0.4,7.5,-5.5%,-16.4%,i,i
Nc1ccn(C2OC(COP(=O)(O)O)C(O)C2O)c(=O)n1 (stereo not drawn),-0.5,16.6,?,0.651µM*,?,?
COc1cc2ncnc(NCc3ccc(C)o3)c2cc1OC,-0.9,1.4,-2.4%,-8.9%,i,i
SMILES,KCNH2 3.1 block,hERG WT inh,MCF10A rereplic,SW480 rerep,KB-3-1 cytotox,KB-V1 cytotox
CC(C)Cc1cc(CN2CCCC(CO)(Cc3cccc(Cl)c3)C2)[nH]n1 (stereo not drawn),?,10.7,8.2%,-8.0%,i,i
O=C(Cn1ncc(Cl)c(Cl)c1=O)N1CCN(Cc2ccccc2)CC1,12.7,-18.2,4.11µM*,14.7%,?,i
Cc1ccc(NC(=S)c2nc3ccccc3[nH]2)c(C)c1,-1.3,-7.0,?,0.9%,20.6µM*,?
O=C(COC(=O)CCc1nc2ccccc2c(=O)[nH]1)Nc1ccc2c(c1)OCO2,-4.7,6.5,-0.7%,-15.8%,i,i
OCC1(Cc2cccc(C(F)(F)F)c2)CCN(Cc2cc(F)cc(F)c2)CC1,-6.6,26.0,23.1µM*,?,?,?
Cc1ccc(S(=O)(=O)N2CCC(C(=O)NCCN3CCOCC3)CC2)cc1,2.6,25.5,.,.,i,i
O=C(NCc1ccccc1)NC1(C(=O)N2CCN(c3ncccn3)CC2)CCCCC1,-19.0,-7.3,23.1µM*,4.3%[9.22 µM],i,i
CCCCNc1cc(C)nc(NCc2ccccc2)n1,-29.6,30.2,25.5%,-2.4%[9.22 µM],6.51µM*,5.8µM*
c1ccc(COc2ncnc3c2ncn3CCCNCCN2CCOCC2)cc1,4.8,4.3,-8.3%,-0.2%,i,i
Cc1c(NS(=O)(=O)c2cccc(C(=O)Nc3cccc(F)c3)c2)c(=O)n(-c2ccccc2)n1C,-5.9,-3.3,0.8%,0.3%,i,?
CCOc1ccc(Oc2cc(NC(=O)c3ccco3)cc([N+](=O)[O-])c2)cc1,10.2,-1.3,?,5.2%,i,i
Cc1ccc2c(CN(C)Cc3ccccc3)cc(=O)oc2c1C,4.9,-3.7,0.3%,2.6%,?,?
O=c1[nH]c(-c2cccnc2)nc2sc(-c3ccccc3)cc12,12.8,.,1.3µM*,3.66µM*,?,2.91µM*
CC(=O)c1cccc(NC(=O)c2ccc(N(Cc3ccccc3)S(C)(=O)=O)cc2)c1,-2.0,11.7,14.2%,-8.0%,?,20.6µM*
COc1cccc(/C=N/N2CCN(c3ccccc3OC)CC2)c1,-119.8*,-25.2,-1.5%,-16.7%,i,11.6µM*
C=CCCCCCCCCC(=O)N1CCN(c2cc3c(cc2F)c(=O)c(C(=O)O)cn3CC)CC1,4.2,-7.7,2.3%,-24.0%,i,i
COc1ccc(C(=O)N/C(=C\c2ccccc2)C(=O)Nc2ccccc2C(=O)O)cc1,15.0,-4.1,-2.1%,-16.6%,i,i
Cc1cccc(N2CCN(C(=O)c3cc(C)oc3C)CC2C)c1 (stereo not drawn),-4.4,-10.4,?,-11.5%,18.4µM*,14.6µM*
O=C(Nc1nc(-c2cc(Cl)sc2Cl)cs1)c1cccs1,-33.1,-2.8,8.2µM*,17.8%,?,?
CCOC(=O)C1=C(C)NC2=C(C(=O)CC(c3ccc(OC)c(OC)c3)C2)C1c1ccc(C)o1 (stereo not drawn),-1.4,-2.6,4.2%,-5.1%,i,18.4µM*
